# E-sel TNF inh = E-selectin induction blockers in HUVEC – imaging, immunofluorescence, high content, primary screen. HUVEC TNFa-induced E-selectin immunofluorescence. inhibition, % at 2 µM. actives 0.71% (n = 120,000). AID 1246, 2008;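 active = inhibition above the batch mean plus 3 SD, and confirmed as a hit on visual image review, cut at about 43% in these data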
# CYP2C9 act = human CYP2C9 activators, primary screen, biochemical, luminescence; Cytochrome P450 2C9 (Homo sapiens), P11712; recombinant CYP2C9, luciferin-H conversion; active compounds read high; factor 1 = untreated enzyme, 0 = blocked; activation factor at 5 µM; actives 1.4% (n = 96,000); AID 1024, 2008;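 active = activation factor of 2 or more for CYP2C9 at a 5 µM dose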
# CYP2C19 inh = blockers of cytochrome P450 2C19 activity – biochemical, luminescence, ADME assay, primary screen | inhibition, % at 5 µM | actives 21% (n = 96,000) | P33261 | CYP2C19 Supersomes, luciferin-H EGE luminescence, 30 min;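 active = CYP2C19 inhibition above a set limit at 5 µM in the primary screen, cut at about 50% in these data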
# Target sequence (P33261 whole entry, looked up): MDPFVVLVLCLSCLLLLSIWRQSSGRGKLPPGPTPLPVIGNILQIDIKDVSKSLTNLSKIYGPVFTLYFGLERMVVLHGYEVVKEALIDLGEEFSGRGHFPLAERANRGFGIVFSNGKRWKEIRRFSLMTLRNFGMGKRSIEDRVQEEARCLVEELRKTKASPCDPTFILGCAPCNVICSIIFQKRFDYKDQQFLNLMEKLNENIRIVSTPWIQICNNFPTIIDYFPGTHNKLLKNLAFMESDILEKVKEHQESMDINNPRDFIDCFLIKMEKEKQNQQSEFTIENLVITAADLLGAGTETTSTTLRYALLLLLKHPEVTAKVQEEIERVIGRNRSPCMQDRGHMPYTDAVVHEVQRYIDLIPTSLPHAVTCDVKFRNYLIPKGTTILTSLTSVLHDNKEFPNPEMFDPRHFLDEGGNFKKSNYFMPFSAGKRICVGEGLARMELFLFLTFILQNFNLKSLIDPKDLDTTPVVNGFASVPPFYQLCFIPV
# CYP2C9 inh = blockers of cytochrome P450 2C9 activity – biochemical, luminescence, ADME assay, primary screen | CYP2C9 Supersomes, luciferin-H conversion | AID 777, 2007 | inhibition, % at 5 µM | actives 20% (n = 96,000);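 active = blocking of liver enzyme CYP2C9 beyond about 50% at 5 µM, limit read from the data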
# cytoskel mod = modifiers of F-actin cytoskeleton organization, primary screen, imaging, HUVEC, phalloidin staining, high-content imaging. HUVEC TNFa F-actin phalloidin imaging. inhibition, % at 2 µM. actives 0.18% (n = 91,000);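 active = inhibition above the batch mean plus 3 SD and confirmed as a hit by visual image inspection, cut at about 30% in these data, passing the limit was not always enough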
# CYP2C19 activ = human CYP2C19 activators, primary screen, biochemical, luminescence | Cytochrome P450 2C19 (Homo sapiens), P33261 | recombinant CYP2C19, luciferin-H EGE luminescence; active compounds read high; 0 = fully inhibited enzyme, 1 = untreated enzyme | activation factor at 5 µM | 96,000 tested, under 10 active;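 active = activation factor of at least 2 at 5 µM in the primary screen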
# A number is an active result; n = inactive; x = no result shown. Compounds with a hit are over-represented: about 22% of the library has one in this group of screens.
SMILES,E-sel TNF inh,CYP2C9 act,CYP2C19 inh,CYP2C9 inh,cytoskel mod,CYP2C19 activ
O=C(c1ccc2c(=O)n3c(nc2c1)CCCCC3)N1CCN(Cc2ccccc2)CC1,n,n,55,73,n,n
COc1ccc(/C=C2/SC(c3ccc(C)cc3)=NC2=O)cc1OC,x,n,n,61,n,n
CCn1cc(CNC(=O)c2cc(-c3cc(OC)ccc3OC)nc3ccccc23)c(C)n1,n,x,x,x,x,x
c1cn(-c2ncnc3sc4c(c23)CCCC4)cn1,x,n,n,n,n,n
Cc1nn(-c2ccccc2)c2[nH]c(=O)c(CNCc3ccc4c(c3)OCO4)cc12,n,n,n,n,n,n
Cc1onc(-c2ccccc2)c1C(=O)NCCc1ccc(Cl)cc1,n,n,n,n,n,n
Cc1ccc(Cl)c(OCCN2CCCC(C)C2)c1 (stereo not drawn),n,x,x,x,x,x
Cc1ccc([N+](=O)[O-])cc1NC(=O)c1ccc(-c2ccccc2)cc1,n,2.2,n,n,n,n
O=C1N=C(N2CCC(Cc3ccccc3)CC2)S/C1=C/c1cn[nH]c1-c1ccccc1,n,n,n,59.5,n,n
COc1ccc(CCNc2oc(Cc3cccc4ccccc34)nc2C#N)cc1OC,n,n,n,57,n,n
O=C(COC(=O)/C=C/c1ccc(Cl)cc1Cl)Nc1cc(C(F)(F)F)ccc1N1CCOCC1,n,x,x,x,x,x
O=C(NCc1ccccn1)c1cccc(NS(=O)(=O)c2cccc(Cl)c2)c1,n,x,x,x,x,x
Clc1c(CSc2nc3ccccc3o2)nc2sccn12,n,n,n,n,n,n
O=C1CC(c2ccc3c(c2)OCO3)C2=C(CCCC2=O)N1 (stereo not drawn),n,n,n,52,n,n
O=C(COC(=O)c1cc([N+](=O)[O-])ccc1NCc1ccccc1Cl)NCC(F)(F)F,n,x,x,x,x,x
O=C(Nc1ccc2c(c1)oc1ccccc12)c1ccncc1,x,n,82,97,x,n
Cc1ccccc1OCc1nnc(SCC(=O)Nc2ccc(N3CCOCC3)c(Cl)c2)n1C,x,n,58,n,n,n
O=C(CSCc1cccc(Br)c1)N/N=C/c1ccc2c(c1)OCO2,n,n,n,55,n,n
COc1ccc(-c2ccc(-c3noc(-c4cccs4)n3)c(OC)n2)cc1,n,n,n,60,x,n
COc1cc(-c2nn3c(-c4ccccn4)nnc3s2)cc(OC)c1OC,n,n,n,n,x,n
Cc1cc(C)nc(NC2=NCC(=O)N2CCc2c[nH]c3ccccc23)n1,n,n,n,n,n,n
Fc1ccc(C(c2nnnn2Cc2ccccc2)N2CCSCC2)cc1 (stereo not drawn),n,n,n,n,n,n
CC1CCCCN1C(=O)CSc1nc2ccccc2[nH]1 (stereo not drawn),n,x,x,x,x,x
COc1ccccc1NC(=S)NNC(=O)c1c(Cl)c(C)nn1C,n,n,n,66.1,n,n
COc1ccc(Nc2nnc(SCC(=O)c3cc(C)n(CC4CCCO4)c3C)s2)cc1 (stereo not drawn),n,n,72.4,58.6,n,n
SMILES,E-sel TNF inh,CYP2C9 act,CYP2C19 inh,CYP2C9 inh,cytoskel mod,CYP2C19 activ
CCOc1ccc(NC(=O)c2ccc3c(c2)N(Cc2ccc(F)cc2)C(=O)CS3=O)cc1 (stereo not drawn),x,n,n,n,n,n
Cc1ccc(CNC(=O)c2ccc(Br)o2)cc1,x,n,n,n,x,n
Cc1ccc(S(=O)(=O)NC(C)(C)CSc2nncn2C)cc1,n,n,n,n,n,n
CC1(C)CC(=O)c2cc(OCC(=O)NCCCN3CCN(c4ccc(F)cc4)CC3)ccc2O1,x,n,n,n,48,n
CN(C)CCN1C(=O)C(=O)/C(=C(/O)c2ccc(OCc3ccccc3)cc2)C1c1ccncc1 (stereo not drawn),n,n,n,n,n,n
CSc1nc(C)cc(SCC(=O)Nc2ccccc2)n1,n,n,90,67,n,n
CCOc1ccc(NS(=O)(=O)c2ccc3[nH]cc(C(=O)NC(C)CC)c(=O)c3c2)cc1 (stereo not drawn),n,x,x,x,x,x
COc1ccc(-c2cc(-c3cccs3)c(C#N)c(SCC(=O)NCc3ccccc3OC)n2)cc1,n,n,n,n,n,n
CCC(C)NC(=O)c1cc(CC(C)C)on1 (stereo not drawn),x,n,n,n,n,n
COc1cc2c(cc1OC)C(COc1ccc(F)cc1)N(C(=O)c1ccco1)CC2 (stereo not drawn),x,n,86,76,n,n
CCN1C(=O)/C(=C\c2cccs2)C(C(=O)OC)=C1C,n,n,n,51.3,n,n
O=C(CSc1nnc(Cc2cccs2)n1-c1ccccc1)NCc1ccc2c(c1)OCO2,n,n,n,59,n,n
O=C(c1ccc(S(=O)(=O)N2CCCCC2)cc1)c1nnc(-c2ccc(Cl)cc2)o1,x,n,n,n,n,n
CCOC(=O)c1c(NC(=O)Cn2c(=O)oc3ccccc32)oc(C)c1C(C)=O,n,x,x,x,n,x
COc1ccc(N2C(=O)C3CCCN3C2c2ccc(F)cc2)cc1Cl (stereo not drawn),n,x,x,x,n,x
Clc1ccc(Cn2nnc(-c3ccc(N4CCOCC4)cc3)n2)cc1,n,n,n,n,x,n
CC(=O)OCN(C#N)c1nc(N(C)C)nc(N(C)C)n1,n,n,n,n,n,n
CSc1ccc(-c2nnn(Cc3ccc(Br)cc3)n2)cc1,n,n,75,n,n,n
Cc1sc2nc(SCc3nc4ccccc4[nH]3)n(Cc3ccco3)c(=O)c2c1C,n,n,n,78,n,n
Cc1cccc(Cn2cnc3ccccc32)c1,n,n,84.2,53.2,n,n
CC(C)CNS(=O)(=O)c1ccc(CCC(=O)Nc2ccc3c(c2)OCCO3)cc1,n,n,n,58.0,n,n
CCC1(CC)NC(=O)NC1=O,n,n,n,n,n,n
Cc1ccc(S(=O)(=O)N2CCOCC2)cc1C(=O)NCCCn1ccnc1,n,n,65,76,x,n
CCc1ccc(NCc2cc3c(C)nn(-c4ccccc4)c3[nH]c2=O)cc1,n,n,n,92,n,n
CCOC(=O)C1CCCN(C(=O)c2cnn3c(C(F)F)cc(-c4ccc(C)cc4)nc23)C1 (stereo not drawn),n,n,n,73,n,n
SMILES,E-sel TNF inh,CYP2C9 act,CYP2C19 inh,CYP2C9 inh,cytoskel mod,CYP2C19 activ
COc1ccc(CC(=O)NCc2nnc(SCC(=O)Nc3nccs3)n2-c2ccccc2)cc1,x,n,n,n,n,n
CCOC(=O)C1CCN(C(=O)CCc2c(C)nc3c(-c4ccc(F)cc4)c(C)nn3c2C)CC1,x,n,n,n,n,n
CCC(CC)C(=O)NCCc1cc2ccc(OC)cc2[nH]c1=O,n,n,n,n,x,n
CCCCOC(=O)Cn1c(=N)n(CCN2CCOCC2)c2ccccc21,n,x,x,x,n,x
CC(C)(C)Nc1nc(Oc2ccc(=O)n(-c3ccccc3)n2)nc(N2CCOCC2)n1,x,n,54,68,x,n
CCSc1nnc(NC(=O)C(C)(C)C)s1,n,n,52,n,n,n
Cc1cc(C)c2c(N)c(S(=O)(=O)Cc3ccccc3)sc2n1,n,3,99.1,n,n,n
Cc1cc(NC(=O)c2ccc3c(c2)C(=O)N(CCC(C)C)C3=O)no1,n,n,n,n,x,n

# Screening results (PubChem BioAssay)
